Experimental data taken from the supplement of paper PMC9950053.
Where a name gives a salt, the structure may show the parent alone.

test system: Danio rerio larvae (5 dpf); test: excitability (activity period 17 minus period 16, 1-s interval sound) minus DMSO control (percentage points); higher = more acoustic excitability than DMSO larvae; details: 10 µM; exposure time: 3 h pre-incubation + 3 h imaging
Method: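 Wild-type 5 dpf zebrafish larvae (n=48 per drug, 96-well plates, 28.5 °C) were exposed to Tocris FDA-approved library compounds at 10 µM (0.1% DMSO) for 3 h before and 3 h during imaging. Images were taken every 6 s during visual and acoustic stimuli, and larvae were tracked with Z-LaP Tracker. Each measure is the treated-group mean minus the DMSO control mean (n=844), in percentage points. This mapping covers compounds with 5-character plate codes.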

Q: `COc1ccc(C(CN(C)C)C2(O)CCCCC2)cc1` (stereo unspecified) [Venlafaxine hydrochloride] was tested. Which excitability did it give?
A: The excitability was 8.91.
